# Assay results reported in PubChem BioAssay (NCATS).
# Inconclusive results are not listed. A number with no mark means an inactive call. Active and inactive are the calls of the source. The call rests on the fitted dose curve; in most records, active means well fitted inhibition curve with a large enough effect; inconclusive means small, poorly fitted or top-dose-only effect; inactive means flat fitted curve, though single readings scatter.
# System: 3D7
# Assay: qHTS profiling for inhibitors of Plasmodium falciparum proliferation (AID 504749); further: nearly all actives have a fitted effect of over 60% in size;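 on activity, negative = inhibition: 0% = DMSO vehicle and full inhibition = artemisinin control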
# Settings: P. falciparum in erythrocytes, SYBR Green DNA, 72 h; series mostly up to 28.7 µM; activity, negative = inhibition: at the top concentration
# How it was run: (§1)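 Three-day growth assay of blood-stage parasites in erythrocytes (0.3% parasitemia, 2.5% hematocrit) at 37 C, 5% CO2, quantified by SYBR Green DNA staining after overnight detergent lysis.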
# Potency means the concentration at half of the fitted maximal effect.
Structure (SMILES),"activity, negative = inhibition",Potency
Cc1c(C)c2c(c(C)c1O)CCC(C)(COc1ccc(CC3SC(=O)NC3=O)cc1)O2 (stereo not drawn),-24.4%,
N[C@@H]1CONC1=O,-9.46%,
O=c1[nH]cnc2[nH]ncc12,-12.8%,
CC(C[N+](C)(C)C)OC(N)=O (stereo not drawn),2.54%,
Cc1[nH]c(=O)c(C#N)cc1-c1ccncc1,-1.81%,
C1COC(NC(C2CC2)C2CC2)=N1,-17.4%,
O=NN(CCCl)C(=O)NCCCl,-5.42%,
C#Cc1cccc(Nc2ncnc3cc(OCCOC)c(OCCOC)cc23)c1,,8.91 µM (active)
NS(=O)(=O)c1cc2c(cc1Cl)NC=NS2(=O)=O,-1.33%,
CC(c1cc2ccccc2s1)N(O)C(N)=O (stereo not drawn),0.0223%,
NCCCC(N)(C(=O)O)C(F)F (stereo not drawn),-0.248%,
CNC[C@H](O)c1cccc(O)c1,1.6%,
CC(C)C[C@H](NC(=O)[C@@H](O)[C@H](N)Cc1ccccc1)C(=O)O,,2.51 µM (active)
CCCCNc1cc(C(=O)O)cc(S(N)(=O)=O)c1Oc1ccccc1,-8.02% [at 12.8 µM],
O=C1CCc2cc(OCCCCc3nnnn3C3CCCCC3)ccc2N1,-0.238%,
NCCc1ccc(O)c(O)c1,-9.32%,
NC[C@H](O)c1ccc(O)c(O)c1,1.56%,
Nc1nc2c(ncn2COCCO)c(=O)[nH]1,11.4% [at 12.8 µM],
CCc1ccc(CCOc2ccc(CC3SC(=O)NC3=O)cc2)nc1 (stereo not drawn),1.82%,

# System: 7G8
# Assay: as above
# Settings: P. falciparum in erythrocytes, SYBR Green DNA, 72 h; series mostly up to 28.7 µM; activity, negative = inhibition: at the top concentration
# How it was run: as §1
Structure (SMILES),Potency,"activity, negative = inhibition"
Cc1c(C)c2c(c(C)c1O)CCC(C)(COc1ccc(CC3SC(=O)NC3=O)cc1)O2 (stereo not drawn),10 µM (active),
N[C@@H]1CONC1=O,,-12.1%
O=c1[nH]cnc2[nH]ncc12,,-14.6%
CC(C[N+](C)(C)C)OC(N)=O (stereo not drawn),,-1.12%
Cc1[nH]c(=O)c(C#N)cc1-c1ccncc1,,-16.8%
C1COC(NC(C2CC2)C2CC2)=N1,12.6 µM (active),
O=NN(CCCl)C(=O)NCCCl,,-11.9%
C#Cc1cccc(Nc2ncnc3cc(OCCOC)c(OCCOC)cc23)c1,11.2 µM (active),
NS(=O)(=O)c1cc2c(cc1Cl)NC=NS2(=O)=O,,0.513%
CC(c1cc2ccccc2s1)N(O)C(N)=O (stereo not drawn),,14.1%
NCCCC(N)(C(=O)O)C(F)F (stereo not drawn),,9.08%
CNC[C@H](O)c1cccc(O)c1,,16.4%
CC(C)C[C@H](NC(=O)[C@@H](O)[C@H](N)Cc1ccccc1)C(=O)O,4.47 µM (active),
CCCCNc1cc(C(=O)O)cc(S(N)(=O)=O)c1Oc1ccccc1,,13.7% [at 12.8 µM]
O=C1CCc2cc(OCCCCc3nnnn3C3CCCCC3)ccc2N1,,-21.6%
NCCc1ccc(O)c(O)c1,,-14.9%
NC[C@H](O)c1ccc(O)c(O)c1,,1.32%
Nc1nc2c(ncn2COCCO)c(=O)[nH]1,,13.1% [at 12.8 µM]
CCc1ccc(CCOc2ccc(CC3SC(=O)NC3=O)cc2)nc1 (stereo not drawn),,-23.1%
